Assay outcomes as filed in PubChem BioAssay.
A selection: hits, their analogues and other compounds. The true share with any hit is near 5.1%.
PNC assembly inh = perinucleolar compartment assembly inhibition | activity change (PNC), negative = inhibition, % at 10 µM | AID 2417 | PC3M PTB-GFP, PNC prevalence imaging, 16 h; active compounds read low | 3.1% of 140,000 active;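 active = readout at or below -70, meaning at least 70% loss of cells showing the perinucleolar compartment, a nuclear body marking cancer cells; inconclusive = readout between -30 and a set limit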;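 note: plate controls were DMSO wells for no effect and camptothecin positive control wells for full effect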
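PC3M cells stably expressing PTB-GFP, 750–1000 cells/well, treated 16 h at 37 °C with compound (23 nl of library stock), in duplicate. After paraformaldehyde fixation and Hoechst stain, imaged at 20x; PNC prevalence scored by image analysis.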
Tau FP inhib = tau fibrillization inhibition (FP). K18 P301L tau heparin fibrillization, Alexa594 FP, 6 h. Potency, µM (titrated, usually from 57.7 µM), for the others: top-dose activity, negative = inhibition, usual class: inhibitors. 0.39% of 280,000 active; note: potency is the fitted concentration of half-maximal effect; nearly all actives have a fitted effect of over 55% in size
Target sequence (P10636 561-689 P618L limits assumed): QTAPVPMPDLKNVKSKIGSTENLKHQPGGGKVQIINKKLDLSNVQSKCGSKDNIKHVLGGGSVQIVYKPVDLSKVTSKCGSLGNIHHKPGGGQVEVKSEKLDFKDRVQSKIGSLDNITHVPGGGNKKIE
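Recombinant K18 P301L […], labeled with Alexa 594 at 0.24 uM over 15 uM unlabeled; heparin inducer 20 uM final; 37 C, 6 hr; FP endpoint.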
NPSR antag = neuropeptide S receptor (human) antagonism, cAMP; Q6W5P4; CHO-NPSR cells, cAMP TR-FRET, antagonist mode; 1% of 220,000 active; Potency, µM (titrated, usually from 38.3 µM), for inactives: top-dose activity change, negative = inhibition, actives largely listed as inhibitors; note: potency is the fitted concentration of half-maximal effect; nearly all actives have a fitted effect of over 50% in size
Target sequence (Q6W5P4 whole entry, looked up): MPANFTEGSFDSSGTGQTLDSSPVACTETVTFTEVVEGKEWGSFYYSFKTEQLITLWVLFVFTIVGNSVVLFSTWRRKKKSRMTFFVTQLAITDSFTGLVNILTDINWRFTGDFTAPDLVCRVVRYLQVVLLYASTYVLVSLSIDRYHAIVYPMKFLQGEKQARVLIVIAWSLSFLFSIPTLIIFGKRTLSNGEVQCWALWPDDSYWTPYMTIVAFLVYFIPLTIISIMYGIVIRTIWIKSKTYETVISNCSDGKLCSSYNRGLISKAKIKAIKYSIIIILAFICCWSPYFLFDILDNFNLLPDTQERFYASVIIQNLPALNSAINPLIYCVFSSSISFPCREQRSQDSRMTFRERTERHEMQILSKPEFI
Tau fluor cs = counter-screen for tau fibril formation inhibitors; tau K18 P301L Alexa594 fluorescence, heparin fibrillization; Potency, µM (series often up to 57.7 µM), without a hit: at the top dose activity change, negative = decrease; 0.93% of 280,000 active; note: potency is the fitted concentration of half-maximal effect; nearly all actives have a fitted effect of over 55% in size
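Human K18 P301L tau (15 uM unlabeled plus 0.24 uM Alexa 594-labeled, final) in 100 mM sodium acetate pH 7 was mixed with compound and 20 uM heparin and incubated 6 hr at 37 C.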
Tau ThT inhib = inhibitors of human tau fibril formation, thioflavin T binding; P10636; Potency, µM (top dose mostly 57.4 µM), for the others: at the top dose activity, negative = inhibition, most hits filed as inhibitors; AID 1460; recombinant tau K18 P301L (four-repeat tau fragment), heparin-induced fibrillization, ThT fluorescence; 2.1% of 270,000 active; note: potency is the fitted concentration of half-maximal effect; nearly all actives have a fitted effect of over 55% in size
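Tau K18 P301L fragment (15 uM unlabeled plus 0.24 uM Alexa 594-labeled) in 100 mM sodium acetate pH 7 with compound, fibrillization induced by 20 uM heparin for 6 hr at 37 C. Thioflavin T (30 uM) added, fluorescence read after 1 hr (ex 450, em 510 nm).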
JMJD2E inh = JMJD2E (human) inhibition; Potency, µM (doses to about 57.1 µM), inactives show at the highest dose activity change, negative = inhibition, actives largely listed as inhibitors; B2RXH2; AID 2147; JMJD2E catalytic domain, FDH-coupled NADH fluorescence (FDH is formaldehyde dehydrogenase); 1.6% of 230,000 active; active = well fitted inhibition curve with a large enough effect, not every such curve was filed as active; inconclusive = small, poorly fitted or top-dose-only effect, or another doubt; inactive = no such curve, though single readings can be large or run the other way;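 note: potency is the fitted concentration of half-maximal effect; 0% = wells with enzyme and -100% = buffer wells without enzyme; nearly all actives have a fitted effect of over 50% in size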
Starred values were filed as active, the others as inactive; u = inconclusive; x = not tested or not shown; [ ] = another dose, or the depositor's remark. Unless noted, calls come from the whole dose curve; as a rule, active = well fitted curve in the direction sought with a large enough effect; inconclusive = small, poorly fitted or top-dose-only effect, or another doubt; inactive = no such curve, though single readings can be large; an effect the other way counts as inactive or inconclusive. Unless noted, % is set by controls: 0 for no effect and ±100 for the full control effect.

SMILES	PNC assembly inh	Tau FP inhib	NPSR antag	Tau fluor cs	Tau ThT inhib	JMJD2E inh
CN(C)C1C(=O)C(C(N)=O)=C(O)[C@@]2(O)C(=O)C3=C(O)c4c(O)ccc(Cl)c4[C@@H](O)C3C[C@@H]12 (stereo not given in full)	x	u	4%[46.1 µM]	u	u	u
CCOC(=O)CSc1nc(N)c(C(=O)Nc2ccc(N(C)C)cc2)s1	u	7%	-7%[7.67 µM]	u	16µM*	3%
Cc1cc(C)n(CCC(=O)N/N=C/c2ccccc2O)n1	12	-6%	-17%[46.1 µM]	-3%	-1%	-8%
Cc1ccc(S(=O)(=O)Nc2cc3c(cc2NCc2ccccc2)n(C)c(=O)n3C)c(C)c1	x	u	x	u	18µM*	x
CCOc1cccc(OCCn2cnc3ccccc3c2=O)c1	-91*	4%	13%	9%	10%	13%
Cc1ccc2onc(CC(=O)N3CCN(c4cccc(Cl)c4)CC3)c2c1	x	-4%	x	-20%	u	x
Cc1ccccc1OCCNc1cc(N2CCCCC2)ccc1[N+](=O)[O-]	102	0%	-14%[46.1 µM]	u	u	2%
CCCCC(=O)Nc1ccccc1C(=O)OCc1cc(=O)n2nc(C3CCCCC3)sc2n1	x	2%	x	10%	-10%	x
NC1=NC(=Nc2cccc(S(N)(=O)=O)c2)c2ccccc21	x	1%	-16%	2%	-3%	4%
Cc1ccc(Cl)cc1-n1ncc2c(NCCC3=CCCCC3)ncnc21	x	0%	x	-20%	-12%	x
N#Cc1ccc(-c2cccs2)nc1SCc1c(F)cccc1Cl	x	u	x	u	6%	x
CN(C)c1ccc(P(=O)(OCc2ccccc2)C(O)c2ccncc2)cc1 (stereo not given)	-29	-2%	-9%[46.1 µM]	-16%	u	20µM*
CCc1ccccc1NC(=O)c1nnn(CC(=O)Nc2ccccc2C)c1N	-102*	-7%	0%[46.1 µM]	-4%	3%	-6%
O=C(C=C1SCCS1)/C=C/c1ccco1	1	5%	-3%[46.1 µM]	-2%	u	-5%
CCCCn1c(N)c(-c2nc3ccccc3o2)c2c([N+](=O)[O-])nn(CC)c(=O)c21	42	15%	9%	-13%	-10%	0%
COc1ccc(C2c3c(ncn(CCN4CCOCC4)c3=N)Oc3ccc4ccccc4c32)cc1OC (stereo not given)	-26	-2%	1µM*	-17%	-13%	-2%
Cc1ccc(C)c(Nc2ncnc(N)c2[N+](=O)[O-])c1	-124*	-1%	25%	4%	8%	-3%
OC(c1cccs1)(c1cccs1)C1C[N+]2(CF)CCC1CC2 (stereo not given)	-98*	1%	-1%[46.1 µM]	-6%	-8%	12%
c1ccc(Cn2ncc3c(NCc4ccco4)ncnc32)cc1	-105*	1%	-4%[46.1 µM]	-8%	-11%	-6%
Cc1ccc(NC(=O)c2c(C)oc3ncnc(N4CCCCC4)c23)c(C)c1	x	6%	x	0%	-1%	x
C=C(C)C(=O)/C=C/C=C/c1ccccc1	x	-1%	x	0%	-4%	-3%
COc1ccc2cc3c(N)c(C(=O)NCc4ccco4)sc3nc2c1	18	10%	-5%[46.1 µM]	u	2.8µM*	u
O=C(Nc1ccccc1)N(O)c1ccc(Cl)cc1	14	u	-8%[46.1 µM]	-20%	25µM*	-4%
COC(=O)c1ccccc1NC(=O)Cn1c(=O)n(CCCC(=O)NCc2ccccc2OC)c(=O)c2ccccc21	x	-7%	x	-2%	-7%	x
Cc1ccc(-c2nc(C)c(CCNC(=O)C(=O)Nc3cc(C)ccc3C)s2)cc1	x	-10%	x	-12%	u	x
CN1Cc2c(N3CCOCC3)nc3sc(C#N)c(N)c3c2CC1(C)C	x	9%	18%	1%	-13%	u
COC(=O)c1sccc1S(=O)(=O)N(CC(=O)NCc1ccc(C)cc1)c1ccc(C)c(C)c1	x	2%	x	4%	6%	x
